40 molecules from PubChem BioAssay (NCI) can be followed below.

This is part of a sample that, as a whole, favours compounds with a hit. Of some 83,000 tested, about 20% had one in any assay.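 Each cell line was grown in a 96-well plate and treated with one concentration of compound for 48 hours. Values below 10 were considered active.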 Values without a mark were called inactive. The source made the active and inactive calls.

This assay concerns HCC-2998 colon. As to the kind of experiment: NCI-60 one-dose screen, 48 h (100 = growth as untreated, 0 = no growth, -100 = all killed). The following applies: 10 µM unless noted. Here is the method: Growth inhibition of the HCC-2998 human tumor cell line is measured as a screen for anti-cancer activity. Cells are grown in 96 well plates and exposed to the test compound for 48 hours. Compounds are tested at a single concentration, which is 10^-5 M for most compounds. The reported endpoint is percent growth (GI% or GIPRCNT), where numbers from 0 - 100% represent growth inhibition, and numbers from -100% - 0 represent cell death. For example, a value of 40 represents 60% growth inhibition. A value of 0 means no net growth occurred over the course of the experiment. A value of -40 indicates 40% of cells at the beginning of the experiment died by the end of the experiment. A value of -100 means all cells are dead at the end of the experiment.
NCI-60 Human Tumor Cell Lines Screen was performed using the standard one-dose NCI protocol, which is described in more detail at https://dtp.cancer.gov/discovery_development/nci-60/default.htm.
Compounds with GIPRCNT values below 10 were considered active. Activity score was based on GIPRCNT using the following formula: […]
Score is 0 for GIPRCNT values of 100 or above, 50 for GIPRCNT values of 0, and 100 for GIPRCNT values of -100.
Consider `NCCN1CCN(c2nc(-c3ccccc3)nc3nc(-c4ccccc4)oc23)CC1`, for which the growth is -14.4% (active).
With `CCCCCc1ccc(S(=O)(=O)N(C(C)=O)c2cccc(-c3csc(N(CCN4CCN(C)CC4)C(C)=O)n3)c2)cc1`, the growth is -81.2% (active).
As for `CNC(=O)c1cc(Oc2ccc3nc(NC(=O)c4ccc(CN5CCCN(C)CC5)c(C(F)(F)F)c4)sc3c2)ccn1`, the figure is 4.85% (active); as for `c1cncc(-c2cn3nc(-c4c[nH]c5ccccc45)sc3n2)c1`, 59.1%.
In the case of `O=C1Nc2cc(OC(F)(F)F)ccc2Oc2ccc(-c3ccnc(N4CC[C@H](O)C4)c3)cc21`, the growth is 0.963% (active).
On to `COc1ccc(NC(=O)[C@H](C)N)cc1C(=O)Nc1cccc(-c2cc(=O)c3c(OC)c(OC)c(OC)cc3o2)c1`, for which the growth was 65.2%.
Consider `CCOP(=O)(OCC)OC[C@]12CCC(C)(C)C[C@H]1C1=CC[C@@H]3[C@@]4(C)C/C(=C\c5cccnc5)[C@H](OP(=O)(OCC)OCC)C(C)(C)[C@@H]4CC[C@@]3(C)[C@]1(C)CC2`, for which the growth was 33.1%.
Regarding `CCOC(=O)C1=C(C)Nc2nc3ccccc3n2C1c1ccccc1` (stereo not given), the growth was 114%.
Turning to `COc1ccc(Cn2cc3c(c2-c2cc(OC)c(OC)c(OC)c2)CCCc2cnoc2-3)cc1N`, the growth was 49%.
Take `CC[C@]12C=CCN3CC[C@]4(C(=C(C(=O)OC)C1)Nc1cc5c(cc14)[C@@H]1[C@H](O5)[C@@H](O)[C@@]4(CC)CC(C(=O)OC)=C5Nc6cc(OC)ccc6[C@@]56CCN1[C@@H]46)[C@@H]32`: the growth is -58.7% (active).
For `CS(=O)(=O)c1ccc2c(c1)c1c(n2S(=O)(=O)c2ccc(Cl)cc2)CCCC1` the value was 30.1%; for `O=C(NCCNc1cc(-c2cn(-c3ccccc3)nc2-c2cccc(O)c2)ccn1)Nc1ccc(Cl)c(C(F)(F)F)c1`, -77.7% (active); for `Cc1ccc(NC(=O)c2ccc(CN3CCN(C)CC3)c(I)c2)cc1Oc1ccc(-c2[nH]nc3ncnc(N)c23)cc1`, 108%.
As for `C#C[C@]1(O)CC[C@H]2[C@@H]3CC=C4c5sc(Nc6cc(OC)ccc6OC)nc5CC[C@]4(C)[C@H]3CC[C@@]21C`, the figure is 62.4%; as for `Cc1ccc(-c2nnc3sc(C4=Cc5ccccc5OC=C4)nn23)cc1`, 101%.
For the molecule `Cc1ccc(/C=C/c2nn3c(-c4ccco4)nnc3s2)cc1`, the growth was 114%.
For `COc1ccc(-c2nc(SCC(C)C)nc(N/N=C\c3cccc([N+](=O)[O-])c3)c2C#N)cc1`, the growth was 80.3%.
On to `CCOc1c(C#N)c(Nc2ccc(S(N)(=O)=O)cc2)c(C#N)c2nnc(C)n12`, for which the growth is 106%.
Take `Cn1cc(-c2nn3cc(-c4ccncc4)nc3s2)c2cc(Cl)ccc21`: the growth was 36.3%.
For `Cn1cc(-c2nnc(N)nc2-c2cn(C)c3ccc(F)cc23)c2cc(F)ccc21`, the growth is 104%.
For `Oc1ccccc1/C=N/Nc1nc(N/N=C/c2ccccc2O)nc(N2CCOCC2)n1` the value was 58.9%; for `NS(=O)(=O)c1ccc(Nc2nc(N/N=C/c3ccc(F)cc3)nc(Nc3ccccc3)n2)cc1`, 55.4%.
Take `COc1cc(-c2nc(SCc3ccc(C)cc3)[nH]c(=O)c2C#N)ccc1OCc1ccccc1`: the growth was 117%.
Turning to `CCn1c2ccc(/C=N/NS(=O)(=O)CCN(C)C)cc2c2cc(/C=N/NS(=O)(=O)CCN(C)C)ccc21`, the growth was 104%.
For `O=c1c2c(O)cccc2oc2c3c(cc(O)c12)O[C@H]1OC=C[C@@H]31`, the growth is 63.8%.
`CC1(C)CC[C@]2(C(=O)O)CC[C@]3(C)C(=CCC4[C@@]5(C)C[C@@H](O)[C@@H]6OC(c7ccccc7O)OC[C@@]6(C)C5CC[C@]43C)C2C1` (stereo not given in full): the growth was 34.9%.
For `O=C(Nc1cccc(Cl)c1)Nc1nc2ccc([N+](=O)[O-])cc2s1` the value was 5.59% (active).
On to `CC1(C)CC[C@]2(C(=O)N3CCCN(CC#N)CC3)CC[C@]3(C)C(=CC[C@@H]4[C@@]5(C)CC[C@H](O)C(C)(C)[C@@H]5CC[C@]43C)[C@H]2C1`, for which the growth was 71.2%.
As for `COC(=O)[C@@]1(C)CC[C@]2(C)CC[C@]3(C)C(=CC(=O)[C@@H]4[C@@]5(C)Cc6c(n(CC#CCN7CCN(C)CC7)c7ccccc67)C(C)(C)[C@@H]5CC[C@]43C)[C@@H]2C1`, the figure is 94.8%.
For `Cn1cc2c(c1)-c1c(sc3nc(-c4ccc(NC(=O)Nc5cc(C(C)(C)C)on5)cc4)cn13)CC2`, the growth was 63.1%.
In the case of `C#C[C@]1(O)CC[C@H]2[C@@H]3CC=C4c5sc(Nc6cccc(C)n6)nc5CC[C@]4(C)[C@H]3CC[C@@]21C`, the growth was 47.5%.
Take `Cn1c2ccc(Br)cc2c2c3c(c4c5cc(F)ccc5oc4c21)C(=O)N(O)C3=O`: the growth was 94.6%.
Turning to `O=C1c2c(c3c4cc(Br)ccc4[nH]c3c3ccc4ccccc4c23)C(=O)N1CCN1CCNCC1`, the growth was 51.5%.
As for `CCOC(=O)c1c(NCC(=O)Nc2cccc(Cl)c2)sc2c1CCCC2`, the figure is 103%.
As for `O=C(NCCCNc1cc(-c2cn(-c3ccccc3)nc2-c2cccc(O)c2)ccn1)Nc1cccc(C(F)(F)F)c1`, the growth is -34.7% (active).
For the molecule `CC(=O)Nc1nc2c(s1)C1=CC[C@H]3[C@@H]4CC[C@H](C(C)=O)[C@@]4(C)CC[C@@H]3[C@@]1(C)CC2`, the growth was 96.9%.
Consider `COc1cc(C2=NN(C(C)=O)C(c3ccc(N4CCOCC4)cc3)C2)cc(OC)c1OC` (stereo not given), for which the growth was 107%.
As for `Oc1ccc(CSc2nnc(-c3ccc(Br)cc3)n2-c2ccccc2)c2cccnc12`, the figure is 44.9%; as for `Nc1nc(-c2cccc([N+](=O)[O-])c2)c(N=Nc2ccccc2[N+](=O)[O-])s1`, 84.9%; as for `COc1cc2c3c(n(CCCNCC4CC4)c(=O)c2cc1OC)-c1cc2c(cc1C3=O)OCO2`, 69.1%.
